# For some assays here: Results with a measured potency or affinity are listed apart. Calls of active or inactive are those of the source.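 The calls were made as follows, unless noted: active = signal rise over 3 SD above mean of control wells given weak agonist, in both repeats and first screen; inactive = the rest.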
# Experiments:
# [1] = test system: TRPC4 beta (transient receptor potential cation channel C4), mouse; test: TRPC4 cation channel opening, retest – cell-based, Fluo4 calcium, HEK293 TRPC4beta/mu-opioid, duplicates, 10 µM, confirmation (AID 2426;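 active = fluorescence ratio normalized to control raised more than 50% in primary screen plus both repeat runs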); conditions: Fluo4 calcium fluorescence, at 10 µM; hits give high values
# [2] = test system: transient receptor potential cation channel C4 beta (TRPC4), mouse; test: TRPC4 cation channel opening, second retest – cell-based, second round, Fluo4, HEK293 TRPC4beta/mu-opioid, 1 µM, confirmation (AID 2461;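 active = primary screen active and over 50% activation in each of two duplicate runs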); conditions: Fluo4 calcium fluorescence, at 1 µM; hits give high values
# [3] = test system: TRPC4 (transient receptor potential cation channel C4 beta), mouse; test: potentiation of DAMGO EC20 TRPC4 response – cell-based, second round, Fluo-4, HEK293 TRPC4beta/mu-opioid, 1 µM, confirmation (AID 2554;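 active = primary screen hit whose fluorescence ratio, in both repeats, exceeds the weak agonist control mean by 3 SD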); conditions: DAMGO EC20, Fluo-4 calcium flux, at 1 µM; hits give high values
# [4] = test system: TRPC4 beta (transient receptor potential cation channel C4), mouse; test: potentiation of DAMGO EC20 TRPC4 response – cell-based, Fluo-4, HEK293 TRPC4beta/mu-opioid, confirmation (AID 2555;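 active = primary screen hit whose calcium fluorescence ratio, in both repeats, exceeds the weak agonist control mean by 3 SD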); conditions: DAMGO EC20, Fluo-4 calcium flux, at 10 µM; hits give high values
# [5] = biological target: Short transient receptor potential channel 4 (Mus musculus) (UniProt Q9QUQ5); test: blockers of DAMGO-evoked TRPC4 calcium flux – cell-based, Fluo4, HEK293 TRPC4beta/mu-opioid, confirmation (AID 2636;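 active = calcium signal cut by more than 3 SD below the full-agonist control yet still positive, in both repeats and the earlier primary screen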); conditions: at 10 µM; hits give high values
# [6] = biological target: Short transient receptor potential channel 4 (Mus musculus) (UniProt Q9QUQ5); test: blockers of DAMGO-evoked TRPC4 calcium flux – cell-based, second round, Fluo4, HEK293 TRPC4beta/mu-opioid, 1 µM, confirmation (AID 2637;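 active = calcium signal ratio cut to more than 3 SD under the fully stimulated control mean yet still positive, in both repeats and the primary screen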); conditions: at 1 µM; hits give high values
# [7] = biological target: Short transient receptor potential channel 4 (Mus musculus) (UniProt Q9QUQ5); test: calcium entry via TRPC4 opening agents – cell-based, HEK293 TRPC4/mu-opioid, Fluo-4 calcium, dose response (AID 434937;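 active = primary screen activator hit with a dose response curve and TRPC4 channel activation at any tested dose; inactive = no activation, no dose response, or not a primary hit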); conditions: HEK293 TRPC4 cells, Fluo-4 calcium fluorescence ratio; series mostly up to 20 µM
# [8] = biological target: Short transient receptor potential channel 4 (Mus musculus) (UniProt Q9QUQ5); test: potentiation of DAMGO-evoked TRPC4 calcium signal – cell-based, HEK293 TRPC4/mu-opioid, Fluo-4 calcium, EC20 DAMGO, dose response (AID 434941;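 active = earlier screen potentiator hit that boosts the TRPC4 ion channel at some dose, with a dose response; inactive = no potentiation, no dose response, or not a prior hit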;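 also: calcium entry triggered by an EC20 dose of DAMGO at the co-expressed mu-opioid receptor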); conditions: HEK293 TRPC4/mu-opioid cells, Fluo-4 calcium fluorescence; series mostly up to 20 µM
# [9] = biological target: Short transient receptor potential channel 4 (Mus musculus) (UniProt Q9QUQ5); test: block of DAMGO-driven TRPC4 calcium entry – cell-based, HEK293 TRPC4/mu-opioid, Fluo-4 calcium, dose response (AID 434942;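 active = primary screen inhibitor hit that blocks the TRPC4 channel at some tested dose, yielding a dose curve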); conditions: HEK293 TRPC4/mu-opioid cells, DAMGO-evoked Fluo-4 calcium ratio; series mostly up to 20 µM
# [10] = biological target: Short transient receptor potential channel 6 (Mus musculus) (UniProt Q61143); test: TRPC6 blockade by TRPC4 inhibitor hits – cell-based, HEK293, membrane potential dye, duplicate, selectivity assay for TRPC4 inhibitor project, confirmation (AID 434948;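 active = active in primary screen and both duplicates, each dropping signal beyond three positive-control SD with fluorescence still positive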); conditions: HEK293 TRPC6, membrane potential dye fluorescence, at 10 µM, stimulated with maximal-effect acetylcholine; hits give high values
# [11] = biological target: Short transient receptor potential channel 6 (Mus musculus) (UniProt Q61143); test: TRPC6 opening by TRPC4 activator hits – cell-based, HEK293, membrane potential dye, duplicate, selectivity assay for TRPC4 activator project, confirmation (AID 434950;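 active = membrane potential signal rise above negative control mean plus 3 SD in both duplicates, also active in the earlier TRPC4 screen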); conditions: HEK293 TRPC6, membrane potential fluorescence, at 10 µM; activation: hits give high values; outcome: activation
# [12] = biological target: Short transient receptor potential channel 6 (Mus musculus) (UniProt Q61143); test: positive modulators of mouse TRPC6 channel – HEK293 cells, membrane potential dye, duplicate, selectivity assay for TRPC4 potentiator project, confirmation (AID 434952;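 active = compound raising the membrane signal above positive-control mean plus 3 SD in both repeats, and a primary screen hit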); conditions: HEK293 TRPC6, membrane potential dye fluorescence, at 10 µM, maximal acetylcholine added after compound; hits give high values
# [13] = biological target: Short transient receptor potential channel 4 (Mus musculus) (UniProt Q9QUQ5); test: calcium flux activators in TRPC4/5HT1a cells, counter-screen for TRPC4 activator project, cell-based, second counter screen, HEK293 TRPC4/5HT1a, Fluo-4 (AID 434977;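 active = calcium signal rise above buffer-control mean plus 5 SD in both duplicates, and also a hit in the primary screen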); conditions: Fluo-4 calcium flux, at 10 µM; hits give high values
# [14] = serotonin-gated TRPC4 signal block – cell-based, second counter screen, HEK293 TRPC4/5HT1a, Fluo-4, counter-screen for TRPC4 inhibitor project, confirmation (AID 434978;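 active = primary screen active whose calcium signal fell more than 3 SD beyond the full-serotonin control mean in both duplicate plates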;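 also: serotonin given first at submaximal then at maximal dose after compound preincubation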); conditions: Fluo-4 calcium flux, at 10 µM, serotonin added to trigger calcium flux; hits give high values
# [15] = test system: TRPC4 (mouse), co-expressed with 5HT1a in HEK293; test: enhancement of serotonin-evoked TRPC4 response – cell-based, second counter screen, HEK293 TRPC4/5HT1a, Fluo-4, counter-screen for TRPC4 potentiator project, confirmation (AID 434979); conditions: Fluo-4 calcium flux, at 10 µM, serotonin added at its EC20 dose; hits give high values
# [16] = nonspecific calcium rise without TRPC4 – cell-based, HEK293 mu-opioid receptor line, counter-screen for TRPC4 activator project, confirmation (AID 449723;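 active = hit in primary screen, with calcium signal over 5 SD above buffer well mean in both duplicates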;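 also: counter screen cells carry the mu-opioid receptor alone and lack TRPC4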); conditions: HEK293 mu-opioid cells, Fluo-4 calcium fluorescence, at 10 µM; hits give high values
# [17] = nonspecific potentiation of DAMGO calcium response – cell-based, HEK293 mu-opioid receptor line, counter-screen for TRPC4 allosteric potentiator project, confirmation (AID 449724;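 active = calcium signal rise more than 3 SD above the low-dose agonist control mean, in both duplicate plates and the primary screen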); conditions: HEK293 mu-opioid receptor cells, Fluo-4 calcium flux, at 10 µM, compound added before EC20 DAMGO stimulus; hits give high values
# Sequence of Short transient receptor potential channel 4 (Mus musculus) (Q9QUQ5 whole entry, looked up): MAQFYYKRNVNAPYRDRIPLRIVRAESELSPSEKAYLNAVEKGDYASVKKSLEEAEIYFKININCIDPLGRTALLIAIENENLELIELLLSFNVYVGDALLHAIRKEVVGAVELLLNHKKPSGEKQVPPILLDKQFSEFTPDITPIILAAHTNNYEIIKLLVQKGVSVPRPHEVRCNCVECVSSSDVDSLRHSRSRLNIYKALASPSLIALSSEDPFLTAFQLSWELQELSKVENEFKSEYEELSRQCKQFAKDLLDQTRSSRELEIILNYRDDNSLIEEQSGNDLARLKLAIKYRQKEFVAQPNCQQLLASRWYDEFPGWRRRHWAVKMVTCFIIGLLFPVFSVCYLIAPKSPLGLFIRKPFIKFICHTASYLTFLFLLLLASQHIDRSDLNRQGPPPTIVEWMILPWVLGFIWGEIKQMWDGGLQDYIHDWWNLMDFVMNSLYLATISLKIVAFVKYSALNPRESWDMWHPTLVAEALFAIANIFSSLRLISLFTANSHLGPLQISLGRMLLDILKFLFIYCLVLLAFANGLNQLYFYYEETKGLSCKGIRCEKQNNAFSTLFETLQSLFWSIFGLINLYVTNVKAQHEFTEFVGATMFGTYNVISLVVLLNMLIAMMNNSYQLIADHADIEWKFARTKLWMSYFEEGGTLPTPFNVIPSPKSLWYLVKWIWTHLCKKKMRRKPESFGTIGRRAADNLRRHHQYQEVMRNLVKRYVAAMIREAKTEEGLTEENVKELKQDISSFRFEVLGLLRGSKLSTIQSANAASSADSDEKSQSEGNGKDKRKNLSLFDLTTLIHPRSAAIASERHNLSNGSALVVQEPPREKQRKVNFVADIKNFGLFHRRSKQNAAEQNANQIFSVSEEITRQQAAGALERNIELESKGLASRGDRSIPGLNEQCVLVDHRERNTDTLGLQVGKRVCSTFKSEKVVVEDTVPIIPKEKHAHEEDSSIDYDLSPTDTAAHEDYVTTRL
# Sequence of Short transient receptor potential channel 6 (Mus musculus) (Q61143 whole entry, looked up): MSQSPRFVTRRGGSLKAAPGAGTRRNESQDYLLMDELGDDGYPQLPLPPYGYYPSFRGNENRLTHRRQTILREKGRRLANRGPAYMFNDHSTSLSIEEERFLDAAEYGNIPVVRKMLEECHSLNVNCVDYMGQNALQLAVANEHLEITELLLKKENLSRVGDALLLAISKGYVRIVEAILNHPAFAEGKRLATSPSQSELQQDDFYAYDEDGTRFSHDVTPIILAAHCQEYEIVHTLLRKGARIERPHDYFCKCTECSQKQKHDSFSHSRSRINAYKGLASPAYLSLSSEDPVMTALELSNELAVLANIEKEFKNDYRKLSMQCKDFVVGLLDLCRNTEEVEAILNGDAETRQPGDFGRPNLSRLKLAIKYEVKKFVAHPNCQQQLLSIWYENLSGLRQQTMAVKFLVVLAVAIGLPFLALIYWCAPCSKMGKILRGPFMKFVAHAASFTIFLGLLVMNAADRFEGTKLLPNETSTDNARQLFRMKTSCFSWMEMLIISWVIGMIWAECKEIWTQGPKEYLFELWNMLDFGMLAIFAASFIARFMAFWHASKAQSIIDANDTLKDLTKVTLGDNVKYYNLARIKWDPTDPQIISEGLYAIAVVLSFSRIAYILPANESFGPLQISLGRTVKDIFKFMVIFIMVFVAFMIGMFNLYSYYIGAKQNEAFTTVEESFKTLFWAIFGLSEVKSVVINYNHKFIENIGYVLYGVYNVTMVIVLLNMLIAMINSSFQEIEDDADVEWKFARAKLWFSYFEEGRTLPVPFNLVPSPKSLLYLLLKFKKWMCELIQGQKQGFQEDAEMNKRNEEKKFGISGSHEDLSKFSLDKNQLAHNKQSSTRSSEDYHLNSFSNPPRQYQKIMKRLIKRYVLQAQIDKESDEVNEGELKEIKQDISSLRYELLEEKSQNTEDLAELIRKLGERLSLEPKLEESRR
SMILES,outcome [1],outcome [2],outcome [3],potentiation [4],outcome [5],outcome [6],outcome [7],outcome [8],outcome [9],outcome [10],outcome [11],outcome [12],outcome [13],outcome [14],potentiation [15],outcome [16],outcome [17],outcome [4],outcome [15],potentiation [3]
Cc1[nH]c2ccccc2c1C(=O)CN1C(=O)NC(C)(c2ccc(Cl)cc2Cl)C1=O (configuration not stated),inactive,inactive,inactive,21% (active),inactive,inactive,inactive,inactive,inactive,inactive,inactive,inactive,inactive,inactive,37.7% (active),inactive,inactive,,,
CCOc1nc(C)cc(C)c1S(=O)(=O)c1cccc(C)c1,inactive,inactive,inactive,,inactive,inactive,inactive,inactive,inactive,inactive,inactive,inactive,inactive,inactive,,inactive,inactive,inactive,inactive,
Cc1cc(Br)ccc1OCCN1CCCC1,inactive,inactive,,,inactive,inactive,inactive,inactive,inactive,inactive,inactive,inactive,inactive,inactive,7.25% (active),inactive,inactive,inactive,,12% (active)
CC1(C#CC[N+]2(C)CCCCC2)CCC2C(O1)c1ccccc1OC2(C)C (configuration not stated),inactive,inactive,,21% (active),inactive,inactive,inactive,inactive,inactive,inactive,inactive,inactive,inactive,inactive,,inactive,inactive,,inactive,8% (active)
CCn1c(NCc2ccco2)nc2ccccc21,inactive,inactive,inactive,8% (active),inactive,inactive,inactive,inactive,inactive,inactive,inactive,inactive,inactive,inactive,12.3% (active),inactive,inactive,,,
Cc1cc(C)nc(NNS(=O)(=O)c2ccc(F)c(Cl)c2)n1,inactive,inactive,inactive,,inactive,inactive,inactive,inactive,inactive,inactive,inactive,inactive,inactive,inactive,6.83% (active),inactive,inactive,inactive,,
CN1CCN(CC#CCn2c3ccccc3c3ccccc32)CC1,inactive,inactive,,12% (active),inactive,inactive,inactive,inactive,inactive,inactive,inactive,inactive,inactive,inactive,38.7% (active),inactive,inactive,,,10% (active)
COc1ccc(CN2CCN(c3nc4ccccc4s3)CC2)cc1,inactive,inactive,inactive,,inactive,inactive,inactive,inactive,inactive,inactive,inactive,inactive,inactive,inactive,12.4% (active),inactive,inactive,inactive,,
NCCc1nnc(SCc2ccccc2)o1,inactive,inactive,inactive,,inactive,inactive,inactive,inactive,inactive,inactive,inactive,inactive,inactive,inactive,,inactive,inactive,inactive,inactive,
COCCNC(=O)/C(C#N)=C/c1cc(C(C)C)c(OC)cc1C,inactive,inactive,inactive,14% (active),inactive,inactive,inactive,inactive,inactive,inactive,inactive,inactive,inactive,inactive,20.4% (active),inactive,inactive,,,
O=C(Nc1ccc(F)cc1)Nc1cc(S(=O)(=O)N2CCOCC2)ccc1N1CCCC1,inactive,inactive,inactive,53% (active),inactive,inactive,inactive,inactive,inactive,inactive,inactive,inactive,inactive,inactive,33% (active),inactive,inactive,,,
COc1ccc(C(CNC(=O)C2CC2)N(C)C)cc1 (configuration not stated),inactive,inactive,inactive,,inactive,inactive,inactive,inactive,inactive,inactive,inactive,inactive,inactive,inactive,,inactive,inactive,inactive,inactive,
O=C(Nc1ccc(Cl)c(Cl)c1)N(CCCN1CCOCC1)Cc1cccs1,inactive,inactive,inactive,,inactive,inactive,inactive,inactive,inactive,inactive,inactive,inactive,inactive,inactive,,inactive,inactive,inactive,inactive,
O=C(c1ccncc1)N1c2ccccc2Sc2ccccc21,inactive,inactive,inactive,,inactive,inactive,inactive,inactive,inactive,inactive,inactive,inactive,inactive,inactive,,inactive,inactive,inactive,inactive,
CCN1C(=O)/C(=C\N2CCCc3ccccc32)SC1=S,inactive,inactive,inactive,,inactive,inactive,inactive,inactive,inactive,inactive,inactive,inactive,inactive,inactive,,inactive,inactive,inactive,inactive,
Cc1ccccc1-n1c(=O)c2c(n3cnnc13)-c1ccccc1CC21CCCCC1,inactive,inactive,inactive,,inactive,inactive,inactive,inactive,inactive,inactive,inactive,inactive,inactive,inactive,10.5% (active),inactive,inactive,inactive,,
